Measured values from ChEMBL document CHEMBL2218924, “A broad activity screen in support of a chemogenomic map for kinase signalling research and drug discovery” (Biochem J, 2013).

Legend:
[1] = target: Tyrosine-protein kinase SYK (Homo sapiens) (UniProt P43405); settings: at 10 µM
[2] = target: T1, Mitogen-activated protein kinase kinase kinase 7 (Homo sapiens) (UniProt O43318); settings: at 10 µM
T1 sequence (whole entry): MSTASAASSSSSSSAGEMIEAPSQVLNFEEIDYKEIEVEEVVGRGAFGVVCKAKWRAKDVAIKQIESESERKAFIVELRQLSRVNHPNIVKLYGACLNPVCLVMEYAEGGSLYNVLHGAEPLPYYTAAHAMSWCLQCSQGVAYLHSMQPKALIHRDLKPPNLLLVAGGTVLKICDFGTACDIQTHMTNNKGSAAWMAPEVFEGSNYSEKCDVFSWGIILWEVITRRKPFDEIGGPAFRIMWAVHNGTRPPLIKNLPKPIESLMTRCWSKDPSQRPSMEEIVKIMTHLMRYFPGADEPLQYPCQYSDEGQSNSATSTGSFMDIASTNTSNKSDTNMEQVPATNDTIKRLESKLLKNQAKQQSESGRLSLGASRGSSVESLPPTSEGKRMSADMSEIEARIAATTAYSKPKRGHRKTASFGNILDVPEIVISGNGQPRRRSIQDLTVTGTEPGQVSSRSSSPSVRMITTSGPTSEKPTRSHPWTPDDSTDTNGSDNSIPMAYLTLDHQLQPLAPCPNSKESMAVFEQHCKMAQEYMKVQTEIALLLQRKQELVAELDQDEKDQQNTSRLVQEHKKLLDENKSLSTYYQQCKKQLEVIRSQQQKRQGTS

[3] = target: T2, Serine/threonine-protein kinase TAO1 (Homo sapiens) (UniProt Q7L7X3); settings: at 10 µM
T2 sequence (whole entry): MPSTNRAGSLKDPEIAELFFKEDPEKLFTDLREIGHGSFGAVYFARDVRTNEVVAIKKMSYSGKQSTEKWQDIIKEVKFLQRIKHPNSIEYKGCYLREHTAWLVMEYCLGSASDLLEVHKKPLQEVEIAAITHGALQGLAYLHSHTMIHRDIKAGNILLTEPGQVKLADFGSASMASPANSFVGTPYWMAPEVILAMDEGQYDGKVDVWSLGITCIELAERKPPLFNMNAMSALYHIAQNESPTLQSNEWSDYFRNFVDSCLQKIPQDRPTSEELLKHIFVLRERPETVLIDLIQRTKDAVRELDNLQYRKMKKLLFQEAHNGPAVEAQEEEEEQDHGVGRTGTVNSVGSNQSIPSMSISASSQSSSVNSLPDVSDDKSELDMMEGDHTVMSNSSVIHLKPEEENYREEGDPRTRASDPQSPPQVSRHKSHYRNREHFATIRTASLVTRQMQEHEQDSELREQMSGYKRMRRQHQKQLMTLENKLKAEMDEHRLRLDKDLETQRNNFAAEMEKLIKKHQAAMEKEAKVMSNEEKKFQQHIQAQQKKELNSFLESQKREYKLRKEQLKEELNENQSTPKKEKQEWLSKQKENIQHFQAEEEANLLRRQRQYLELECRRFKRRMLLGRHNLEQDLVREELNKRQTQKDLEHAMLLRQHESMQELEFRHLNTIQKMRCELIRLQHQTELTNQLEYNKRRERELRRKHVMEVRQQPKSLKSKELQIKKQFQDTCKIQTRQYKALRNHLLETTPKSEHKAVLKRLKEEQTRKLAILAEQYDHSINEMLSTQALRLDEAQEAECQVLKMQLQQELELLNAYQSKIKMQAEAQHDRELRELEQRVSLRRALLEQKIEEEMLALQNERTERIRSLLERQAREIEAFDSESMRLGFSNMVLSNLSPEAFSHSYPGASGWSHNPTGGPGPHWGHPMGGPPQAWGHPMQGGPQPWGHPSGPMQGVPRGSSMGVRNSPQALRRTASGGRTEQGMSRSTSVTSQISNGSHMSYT

[4] = target: T3, Serine/threonine-protein kinase TAO3 (Homo sapiens) (UniProt Q9H2K8); settings: at 1 µM
T3 sequence (whole entry): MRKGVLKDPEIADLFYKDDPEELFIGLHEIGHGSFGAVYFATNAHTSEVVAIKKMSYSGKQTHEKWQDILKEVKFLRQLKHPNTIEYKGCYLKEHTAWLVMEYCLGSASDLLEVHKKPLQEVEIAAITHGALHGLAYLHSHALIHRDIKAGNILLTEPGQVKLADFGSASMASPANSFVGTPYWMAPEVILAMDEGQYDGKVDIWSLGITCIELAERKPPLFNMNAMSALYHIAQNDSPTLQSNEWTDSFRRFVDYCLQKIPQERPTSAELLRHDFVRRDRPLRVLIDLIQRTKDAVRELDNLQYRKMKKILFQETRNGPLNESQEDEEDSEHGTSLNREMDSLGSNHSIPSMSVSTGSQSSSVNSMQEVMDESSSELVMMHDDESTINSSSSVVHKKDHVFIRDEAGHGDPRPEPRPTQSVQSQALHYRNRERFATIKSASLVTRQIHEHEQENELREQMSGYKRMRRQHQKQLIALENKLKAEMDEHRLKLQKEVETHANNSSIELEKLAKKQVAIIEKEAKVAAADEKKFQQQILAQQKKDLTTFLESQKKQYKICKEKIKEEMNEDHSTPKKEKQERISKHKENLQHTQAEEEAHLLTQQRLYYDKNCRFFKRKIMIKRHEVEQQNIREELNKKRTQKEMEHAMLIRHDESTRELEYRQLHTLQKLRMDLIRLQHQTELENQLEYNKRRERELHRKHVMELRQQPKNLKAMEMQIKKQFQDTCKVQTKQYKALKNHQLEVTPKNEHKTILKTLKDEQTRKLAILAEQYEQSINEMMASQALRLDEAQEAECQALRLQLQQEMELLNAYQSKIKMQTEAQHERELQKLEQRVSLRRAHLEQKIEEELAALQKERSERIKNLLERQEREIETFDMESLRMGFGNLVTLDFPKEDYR

[5] = target: T3, Serine/threonine-protein kinase TAO3 (Homo sapiens); settings: at 10 µM
[6] = target: T4, Serine/threonine-protein kinase TBK1 (Homo sapiens) (UniProt Q9UHD2); settings: at 1 µM
T4 sequence (whole entry): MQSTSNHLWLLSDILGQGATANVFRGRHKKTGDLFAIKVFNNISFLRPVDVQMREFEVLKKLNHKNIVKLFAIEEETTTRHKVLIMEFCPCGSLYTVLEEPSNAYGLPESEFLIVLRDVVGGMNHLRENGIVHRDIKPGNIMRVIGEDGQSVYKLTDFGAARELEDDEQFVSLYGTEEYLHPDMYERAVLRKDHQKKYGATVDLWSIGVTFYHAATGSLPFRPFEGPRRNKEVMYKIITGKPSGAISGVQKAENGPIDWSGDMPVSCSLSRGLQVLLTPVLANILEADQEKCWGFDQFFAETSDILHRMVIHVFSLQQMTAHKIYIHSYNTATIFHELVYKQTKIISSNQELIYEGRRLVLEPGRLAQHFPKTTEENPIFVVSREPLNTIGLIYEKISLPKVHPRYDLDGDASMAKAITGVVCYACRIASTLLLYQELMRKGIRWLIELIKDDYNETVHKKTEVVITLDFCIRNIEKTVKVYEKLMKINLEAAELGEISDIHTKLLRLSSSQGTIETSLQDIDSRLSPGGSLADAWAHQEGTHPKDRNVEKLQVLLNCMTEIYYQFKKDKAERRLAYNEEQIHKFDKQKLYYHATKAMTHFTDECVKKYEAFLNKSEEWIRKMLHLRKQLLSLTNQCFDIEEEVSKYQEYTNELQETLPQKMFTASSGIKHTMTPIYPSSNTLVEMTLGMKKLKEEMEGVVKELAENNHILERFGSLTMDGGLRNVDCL

[7] = target: T4, Serine/threonine-protein kinase TBK1 (Homo sapiens); settings: at 10 µM
[8] = target: T5, Inhibitor of nuclear factor kappa-B kinase subunit alpha (Homo sapiens) (UniProt O15111); settings: at 1 µM
T5 sequence (whole entry): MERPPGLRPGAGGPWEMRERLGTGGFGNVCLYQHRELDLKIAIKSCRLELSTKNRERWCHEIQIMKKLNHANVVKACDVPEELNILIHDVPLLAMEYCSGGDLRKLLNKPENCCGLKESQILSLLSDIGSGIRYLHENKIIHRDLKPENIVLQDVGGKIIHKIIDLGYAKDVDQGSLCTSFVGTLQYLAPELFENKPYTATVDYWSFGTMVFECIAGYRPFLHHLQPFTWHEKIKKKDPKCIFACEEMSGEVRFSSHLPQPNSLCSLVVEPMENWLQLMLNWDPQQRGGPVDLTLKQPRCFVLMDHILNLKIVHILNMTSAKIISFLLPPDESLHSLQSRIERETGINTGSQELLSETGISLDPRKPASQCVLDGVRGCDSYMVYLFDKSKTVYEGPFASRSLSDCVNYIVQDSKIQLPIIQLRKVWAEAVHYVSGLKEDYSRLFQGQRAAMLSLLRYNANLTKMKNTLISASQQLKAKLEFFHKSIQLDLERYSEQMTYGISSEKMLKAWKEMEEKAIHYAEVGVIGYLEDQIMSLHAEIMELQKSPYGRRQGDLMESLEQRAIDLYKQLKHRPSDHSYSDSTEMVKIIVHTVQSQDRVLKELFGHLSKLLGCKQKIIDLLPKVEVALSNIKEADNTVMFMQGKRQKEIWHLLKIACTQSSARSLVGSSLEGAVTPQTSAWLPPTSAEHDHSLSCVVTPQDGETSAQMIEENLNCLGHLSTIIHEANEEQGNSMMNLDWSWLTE

[9] = target: T5, Inhibitor of nuclear factor kappa-B kinase subunit alpha (Homo sapiens); settings: at 10 µM

O=C1NC(=O)C(c2cn(CCCn3ccnc3)c3ccccc23)=C1Nc1ccccc1
residual activity [1]: 67% | residual activity [2]: 66% | residual activity [3]: 37% | residual activity [4]: 63% | residual activity [5]: 19% | residual activity [6]: 22% | residual activity [7]: 9% | residual activity [8]: 112% | residual activity [9]: 103%
